Counter-ions that a name gives are not always drawn.
Assays:
Assay in all cases: thermal shift delta Tm vs DMSO control; higher = stronger stabilization (binding)
Settings in all cases: 12.5 µM; protein concentration 2 µM
[1] = tested on: LOC_OS04G57630-cb004
How it was run: (§1)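 Compounds dissolved in DMSO were added to purified rice kinase domain constructs, which had been expressed in E. coli, for differential scanning fluorimetry. Each well held 19.5 μl of 2 μM kinase in 100 mM potassium phosphate pH 7.5, 150 mM NaCl, 10% glycerol and 5 × SYPRO Orange. Fluorescence was followed from 25°C to 95°C at a rate of 0.05°C/s. Shifts in Boltzmann-fitted melting temperature are triplicate means relative to DMSO-only protein.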

[2] = tested on: LOC_OS05G07850-cb002
How it was run: as §1

[3] = tested on: LOC_OS05G16824-cb004
How it was run: as §1

[4] = tested on: LOC_OS05G28520-cb001
How it was run: as §1

[5] = tested on: LOC_OS05G30820-cb001
How it was run: as §1

[6] = tested on: LOC_OS05G43570-cb004
How it was run: as §1

[7] = tested on: LOC_OS06G16330-cb003
Chain of LOC_OS06G16330-cb003 (as listed by the source): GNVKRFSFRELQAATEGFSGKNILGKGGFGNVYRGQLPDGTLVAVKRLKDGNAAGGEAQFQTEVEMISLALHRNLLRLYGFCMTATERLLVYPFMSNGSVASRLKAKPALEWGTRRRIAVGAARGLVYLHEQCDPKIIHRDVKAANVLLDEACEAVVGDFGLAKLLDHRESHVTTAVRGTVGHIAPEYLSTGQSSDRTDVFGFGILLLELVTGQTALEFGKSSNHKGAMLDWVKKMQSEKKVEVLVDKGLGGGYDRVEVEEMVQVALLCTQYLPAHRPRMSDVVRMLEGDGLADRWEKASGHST
How it was run: as §1

[8] = tested on: T1, LOC_OS06G22820-cb001
T1 sequence (whole entry): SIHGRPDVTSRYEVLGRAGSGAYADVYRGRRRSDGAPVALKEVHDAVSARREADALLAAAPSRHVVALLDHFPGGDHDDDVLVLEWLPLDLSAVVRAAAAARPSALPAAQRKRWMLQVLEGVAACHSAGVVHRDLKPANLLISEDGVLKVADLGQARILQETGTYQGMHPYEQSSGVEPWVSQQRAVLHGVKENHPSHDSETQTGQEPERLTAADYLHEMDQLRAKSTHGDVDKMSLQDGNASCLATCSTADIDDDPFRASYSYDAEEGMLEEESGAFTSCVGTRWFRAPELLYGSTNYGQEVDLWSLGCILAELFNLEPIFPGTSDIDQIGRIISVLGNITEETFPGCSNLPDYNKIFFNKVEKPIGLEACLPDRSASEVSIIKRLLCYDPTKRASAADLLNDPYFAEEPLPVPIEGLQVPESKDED
How it was run: as §1

[9] = tested on: LOC_OS07G06570-cb004
How it was run: as §1

[10] = tested on: LOC_OS07G07230-cb001
How it was run: as §1

SMILES	thermal shift delta Tm [1] [°C]	thermal shift delta Tm [2] [°C]	thermal shift delta Tm [3] [°C]	thermal shift delta Tm [4] [°C]	thermal shift delta Tm [5] [°C]	thermal shift delta Tm [6] [°C]	thermal shift delta Tm [7] [°C]	thermal shift delta Tm [8] [°C]	thermal shift delta Tm [9] [°C]	thermal shift delta Tm [10] [°C]
Cc1cc(CN2CCN(c3c(Br)cnc4nc(-c5ccc(N6CCN(C)CC6)cc5)[nH]c34)CC2)no1	1.11	8.75	3.92	1.16	0.38	0.18	5.31	0.11	1.11	1.28
C[C@@H](NC(=O)c1ncnc(N)c1Cl)c1ncc(C(=O)Nc2cc(C(F)(F)F)c(Cl)cn2)s1	0.51	4.01	-2.64	1.62	0.73	0.28	0.58	0.53	1.4	0.05
CC#CC(=O)N1CCC[C@H]1c1nc(-c2ccc(C(=O)Nc3ccccn3)cc2)c2c(N)nccn12 [Acalabrutinib (ACP-196)]	0.54	1.21	-2.72	0.31	0.59	0.02	0.81	0.52	1.01	0.32
Cc1ccc(C(=O)Nc2cccc(C(F)(F)F)c2)cc1Nc1nc(-c2cccnc2)nc2c1cnn2C	0.31	0.03	-1.61	0.44	0.9	1.18	1.09	0.98	1.07	0.06
CC[C@H](CO)Nc1nc(NCc2ccccc2)c2ncn(C(C)C)c2n1 [Roscovitine (Seliciclib,CYC202)]	-0.29	0.09	-1.49	0.43	0.33	0.28	0.01	0.63	0.88	0.44
O=C1NC(=O)/C(=C/c2ccc3c(c2)OC(F)(F)O3)S1	0.83	0.16	-1.22	0.96	0.8	0.74	0.37	0.72	0.31	0.11
CCn1c(-c2nonc2N)nc2c(C#CC(C)(C)O)ncc(OC[C@H]3CCCNC3)c21	0.06	0.29	-1.28	0.27	0.49	1.47	-0.37	0.88	0.7	0.32
Cc1cc(Nc2nc(N[C@@H](C)c3ncc(F)cn3)ncc2Cl)[nH]n1	0.37	10.9	8.64	0.22	1.6	0.91	7.15	0.49	0.97	0.17
CC(C)Oc1ccc(-c2nn([C@@H](C)c3oc4ccc(F)cc4c(=O)c3-c3cccc(F)c3)c3ncnc(N)c23)cc1F	0.05	-1	-4.89	0.51	0.43	0.51	0.01	0.62	1.08	-0.07
O=C(NOC[C@H](O)CO)c1ccc(F)c(F)c1Nc1ccc(I)cc1F	-0.16	-0.38	0.88	0.62	0.37	1.5	0.23	1.03	1.11	0.26
CC(C)(C)c1cc(/C=C(\C#N)C(N)=S)cc(C(C)(C)C)c1O [Tyrphostin AG 879]	-0.19	12.1	-5.25	1.25	1.1	1.09	1.66	1.38	2.77	0.65
Nc1ncnc2n[nH]c(Nc3ccc(F)cc3)c12	-0.19	8.51	1.59	0.61	0.77	0.52	2.45	0.73	1.75	0.82
CN1CCC(Nc2nc(Nc3ccc(Oc4ccccc4)cc3)c3c(=O)[nH]cc(Br)c3n2)CC1	1.8	7.31	9.77	1.25	1.19	1.11	2.6	0.71	-0.18	-0.18
Cc1cc(Nc2cc(Cl)nc(Oc3ccc([N+](=O)[O-])cc3)n2)n[nH]1 [Autophinib]	-0.11	0.97	-0.37	0.34	0.1	0.13	0.35	0.51	1.89	0.73
COc1cc2c3cc1Oc1c(OC)c(OC)cc4c1[C@@H](Cc1ccc(O)c(c1)Oc1ccc(cc1)C[C@@H]3N(C)CC2)N(C)CC4 [Berbamine (dihydrochloride)]	-0.01	-0.48	-7.42	-0.11	0.47	0.27	-0.31	0.13	0.83	0.33
CN1CCN(S(=O)(=O)c2ccc(-c3cnc(N)c(C(=O)Nc4cccnc4)n3)cc2)CC1	0.6	7.93	1.41	0.68	0.46	-0.03	2.59	0.9	1.34	0.52
O=C(Nc1nc2cccc(-c3ccc(CN4CCS(=O)(=O)CC4)cc3)n2n1)C1CC1 [Filgotinib (GLPG0634)]	0	4.98	1.83	0.76	0.46	0.12	5.12	0.31	0.9	0.58
CNC(=O)c1ccccc1Sc1ccc2c(/C=C/c3ccccn3)n[nH]c2c1 [Axitinib]	0.24	5.45	0.17	-0.35	0.45	0.48	2.75	0.73	1.05	0.76
CCN1CCN(Cc2ccc(-c3cc4c(N[C@H](C)c5ccccc5)ncnc4[nH]3)cc2)CC1	0.95	5.78	3.87	1	0.48	0.5	4.68	0.76	1.03	0.13

— the supplement of paper PMC9694430
